An excerpt weighted towards active compounds, which were near 1.7% of everything screened.
KCNH2 3.1 block = inhibitors of human KCNH2 3.1 potassium channel isoform; AID 720553; activity change, % (tested at about 1.8 µM); U2OS KCNH2 3.1, thallium flux FluxOr; hits give low values; actives 0.95% (n = 340,000);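 active means maximum activity change below -70%; inconclusive means maximum activity change from -70% to -50%; inactive means maximum activity change above -50%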;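 further: thallium influx rate constant from kinetic fluorescence after stimulation buffer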
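Steps: virus added to U2OS suspension (4 h, RT, dark); medium with 10% FBS added, cells plated, 37 C overnight; FluxOr/Red40 loading buffer 45 min RT; stimulation buffer, 2 min kinetic read; rate constant normalized.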
RXFP1 antagonist = antagonists of human relaxin receptor RXFP1 | Q9HBX9 | HEK293-RXFP1, relaxin-stimulated cAMP HTRF, 30 min; hits give low values | activity change, negative = inhibition, % at 57.5 µM | actives 0.59% (n = 350,000) | AID 1259400;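 active means activity change of -60% or lower, but not beyond a set lower limit; inconclusive means change between -60% and -40%, or beyond the set limit; inactive means change above -40%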
Akt phos inh = Akt phosphorylation inhibition | Neuro2A IGF-stimulated pAkt S473 HTRF, 20 min; hits give low values | actives 0.32% (n = 360,000) | activity change, % for hits at 50 µM; in the data active means activity change below about -80%; inconclusive means mostly about -51% to -80%
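Single-point screen (50 µM final compound) in Neuro2A cells stimulated 20 min with 6 nM IGF at 37 deg C. After lysis, Ser473-phosphorylated Akt read by HTRF (ex 330 nm, em 615/665 nm) as the 665/615 ratio.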
KCNH2 WT inh = inhibitors of human wildtype KCNH2 potassium channel | Q12809 | U2OS, BacMam KCNH2, thallium flux FluxOr; hits give low values | activity change, % at 1.84 µM | actives 0.37% (n = 340,000) | AID 720551;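 active means maximum activity change below -70%; inconclusive means maximum activity change between -70% and -50%; inactive means maximum activity change above -50%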
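U2OS cells transduced with wild-type KCNH2 virus are loaded with FluxOr dye for 45 min, and thallium flux is measured in kinetic reads before and after stimulation buffer. Rate constants are normalized to DMSO controls.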
RXFP1 ag = agonists of human relaxin receptor RXFP1; HEK293T-RXFP1 cAMP TR-FRET, 30 min; response scale: percent of porcine relaxin response, buffer zero; AID 2676; Potency, µM (top dose mostly 57.5 µM), for inactives: at the highest dose activation, usual class: activators; actives 0.3% (n = 370,000); active means well fitted activation curve with a large enough effect; inconclusive means small, poorly fitted or top-dose-only effect; further: potency means the concentration at half of the fitted maximal effect; nearly all actives have a fitted effect of over 60% in size
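HEK293T cells stably expressing RXFP1 were pretreated with the PDE4 inhibitor Ro 20174, exposed to compounds for 30 min at 37C, lysed, and cAMP was read by TR-FRET. Data normalized to buffer (basal) and 29 nM porcine relaxin (100%).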
* marks the source's active call; other numbers are inactive results; i = inactive; ? = inconclusive; . = no result shown. On the % scale 0 is the no-effect control and ±100 the full control effect.

SMILES	KCNH2 3.1 block	RXFP1 antagonist	Akt phos inh	KCNH2 WT inh	RXFP1 ag
O=C(Cn1c(-c2cscn2)nc2ccccc21)Nc1ccc2ccccc2c1	0.6	18.3	i	-23.9	0.9%
COc1ccc2[nH]c3c(=O)n(CCCCC(=O)N4CCCC4)c(=S)[nH]c3c2c1	2.5	-106.8*	i	8.2	3.1%
c1ccc2c(-c3nc4ccccc4[nH]3)cccc2c1	-122.1*	-3.3	i	16.3	.
Cc1cc(NC(=O)CCN2CCN(C)CC2)ccc1Br	5.2	-29.9	i	16.0	-0.9%
Cc1ccc(C(=O)c2ccc(C)cc2)cc1	-11.9	2.2	i	0.5	-0.8%
CN(C)/C(Cn1cncn1)=C1/N=C(c2c(F)cccc2F)OC1=O	-6.5	3.2	i	12.8	2.3%
COc1cccc(C(=O)N(Cc2nc(-c3ccc(C)cc3)no2)C(C)C)c1	10.0	6.1	-100.4%*	2.0	-0.5%
CCOC(=O)C1=C(CN2CCC(C)CC2)NC(=O)NC1c1ccc(Cl)cc1 (stereo not drawn)	-12.8	-7.6	i	25.8	1.6%
O=C(Cn1cncn1)N/N=C/c1cccc2ccccc12	-16.2	15.2	i	-3.6	3.3%
CCOC(=O)C1CCCN(Cc2nc(N)nc(Nc3ccccc3)n2)C1 (stereo not drawn)	-17.8	-6.1	-96.0%*	14.9	2.9%
Cc1ccc(NC(=O)Nc2ncccc2C)cc1	-15.2	8.9	i	-4.0	-0.5%
CCCCN(C(=O)c1ccc2c(c1)OCCO2)c1c(N)n(CC(C)C)c(=O)[nH]c1=O	8.4	-1.4	i	-14.6	1.8%
CC1N(C(=O)N(C)C)CCN1S(=O)(=O)c1ccccc1 (stereo not drawn)	-5.6	-1.2	i	-2.4	0.6%
Cc1cc(C)nc(N/N=C/C(Cl)=C/c2ccccc2)n1	-82.6*	4.4	i	6.6	-2.5%
COc1ccc(-n2c(=O)cc(N3CCN(c4ccccc4F)CC3)[nH]c2=O)cc1	-23.1	1.3	.	47.9	0.8%
CN(C)CC(O)COC(c1ccc(Cl)cc1)c1ccc(Cl)cc1 (stereo not drawn)	-88.2*	-25.2	i	-43.4	2.6%
C=CCc1cc(Cl)ccc1OCCCNC(C)CC (stereo not drawn)	16.8	-62.7*	i	5.6	-1.0%
CCc1ccccc1NC(=O)Cn1nnc(C(=O)Nc2ccc(C)c(F)c2)c1N	.	-3.0	.	.	0.3%
Cc1ccccc1-c1nc2ccccc2[nH]1	0.4	0.0	-123.6%*	-5.9	0.2%
O=C(CCCn1c(=O)[nH]c2ccc(Br)cc2c1=O)N1CCN(c2cccc(Cl)c2)CC1	.	.	.	.	1.3%
O=C(COC(=O)C1CC2CCCC(C1)C2=O)Nc1nc(-c2ccc(F)c(F)c2)cs1 (stereo not drawn)	-93.8*	-8.0	i	0.5	0.2%
Cc1cccc(CS(=O)(=O)c2ncc(Cl)c(C(=O)NCc3ccc4c(c3)OCO4)n2)c1	-0.8	-86.9*	.	-15.2	0.1%
O=C(Nc1ccc2c(c1)OCO2)N1CCN(C/C=C/c2ccccc2)CC1	-8.5	-5.3	-83.3%*	17.2	0.3%
CC1CC(C)CN(Cc2nc(N)nc(Nc3ccccc3)n2)C1 (stereo not drawn)	-30.7	-9.4	i	29.6	0.0%
CCc1ccccc1N(CC)C(=O)CCc1nc(-c2ccc(C)cc2)no1	1.9	-10.3	-116.3%*	11.4	1.3%
SMILES	KCNH2 3.1 block	RXFP1 antagonist	Akt phos inh	KCNH2 WT inh	RXFP1 ag
C=CCOc1c(Cl)cc(CNCCC)cc1Cl	1.6	-7.8	-91.4%*	3.0	2.7%
CN(CC(O)COC(c1ccccc1)c1ccccc1)C1CCCCC1 (stereo not drawn)	-48.8	-22.8	i	9.7	0.2%
O=C1c2[nH]nc(-c3ccccc3O)c2C(c2ccccc2F)N1Cc1ccco1 (stereo not drawn)	-13.6	-7.4	i	-6.5	0.9%
O=c1cc(-c2ccccc2)[nH]c2ccc(F)cc12	-98.5*	.	i	-12.4	4.4%
CCCCC(=O)NC(=S)Nc1ccccc1C(=O)Nc1ccccc1	-2.8	-22.7	i	10.6	0.8%
O=S(=O)(c1ccccc1)c1cnn2c(C(F)(F)F)cc(-c3ccccc3)nc12	-2.2	-1.5	-89.7%*	-4.6	-2.5%

High-throughput results deposited in PubChem by National Center for Advancing Translational Sciences (NCATS).
